Experimental data as given in PubChem BioAssay (NCI).
The panel holds about 83,000 compounds, 20% with a hit somewhere; the sample as a whole holds those more often.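 Testing used 96-well plates and a 48-hour single-concentration exposure. Example: -40 means 40% of the starting cells died.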 A number with no mark means an inactive call. Calls of active or inactive are those of the source. How the source made its calls: active means growth percent below 10; inactive means the rest.

How the values were obtained:
Assay in all cases: NCI-60 one-dose screen, 48 h (100 = growth as untreated, 0 = no growth, -100 = all killed)
Conditions in all cases: 10 µM
[1] = test system: SK-MEL-2 melanoma
[2] = test system: SN12C renal
[3] = test system: UO-31 renal
[4] = test system: TK-10 renal
[5] = test system: ACHN renal
[6] = test system: CAKI-1 renal
[7] = test system: A498 renal
[8] = test system: CCRF-CEM leukemia
[9] = test system: MOLT-4 leukemia
[10] = test system: SR leukemia
[11] = test system: RPMI-8226 leukemia
[12] = test system: OVCAR-8 ovarian
[13] = test system: OVCAR-5 ovarian
[14] = test system: OVCAR-4 ovarian
[15] = test system: SK-OV-3 ovarian
[16] = test system: IGROV1 ovarian
[17] = test system: OVCAR-3 ovarian
[18] = test system: HS 578T breast
[19] = test system: NCI/ADR-RES ovarian

Compound | growth [1] | growth [2] | growth [3] | growth [4] | growth [5] | growth [6] | growth [7] | growth [8] | growth [9] | growth [10] | growth [11] | growth [12] | growth [13] | growth [14] | growth [15] [%] | growth [16] | growth [17] | growth [18] | growth [19]
COc1ccc(-c2nc(-c3nc4ccc(OC)cc4[nH]3)c3ccccn23)cc1 | 71.3% | 71.4% | 25.5% | 79.3% | 64.2% | 64% | 55.5% | 33.8% | 45.5% | 32.4% | 3.21% (active) | 30.8% | 89.7% | 50.5% | 92.3 | 57.2% | 81.8% | 80% | 50.9%
FC(F)(F)c1ccc(-c2cnc(Br)nc2NC2CCCCCC2)cc1 | 13.2% | 21.9% | 34.7% | 36.6% | 10.4% | 72.6% | 81.3% | 28.5% | 57% | 51% | -4.63% (active) | 24.1% | 63.2% | 22.6% | 71.6 | 36.1% | 10.8% | 53.4% | 77.9%
CCc1nn2c(-c3ccccc3)c(-c3cc(OC)c(OC)c(OC)c3)nc2s1 | 37.9% | 88.1% | 57.6% | 82.2% | 85.8% | 69.4% | 62.5% | 70.9% | 72.4% | 59.4% | 60.2% | 88.1% | 98.5% | 68.5% | 102 | 87.3% | 92% | 69.8% | 77.1%
COc1ccc(-c2cc(=O)n(-c3nc4ccccc4[nH]3)[nH]2)cc1OC | 51% | 75% | 56.1% | 93.9% | 57.6% | 38.7% | 30.9% | -4.05% (active) | -32% (active) | 48.6% | 81.4% | 64.8% | 93.1% | 93.8% | 87.2 | 70.6% | 90.1% | 48.2% | 20.1%
O=[N+]([O-])c1cc2ncccc2c2ncccc12 | 84.9% | 87.2% | 52.1% | 106% | 65.3% | 84.2% | 111% | 74.9% | 61.4% | 74% | 82.8% | 63.3% | 98.3% | 103% | 94.4 | 56.3% | 84.5% | 104% | 75.1%
Cc1cccc2c(Nc3ccc(NS(C)(=O)=O)cc3)c3ccc([N+](=O)[O-])cc3nc12 | -19.1% (active) | 7.61% (active) | 10.5% | 20.7% | -11.4% (active) | 6.69% (active) | -11.2% (active) | -9.83% (active) | -5.36% (active) | 2.56% (active) | 0.668% (active) | 2.24% (active) | 49.9% | 16.6% | 38.3 | -27.4% (active) | -28.9% (active) | 56.6% | 66.6%
CN1CCN(c2nc(-c3cccnc3)nc3sc4c(c23)CCCCCC4)CC1 | 114% | 90.8% | 75% | 108% | 89.6% | 86.7% | 99.3% | 92.4% | 39.6% | 34.2% | 80.6% | 95.1% | 104% | 80.8% | 97.2 | 102% | 95.8% | 85.3% | 89.3%
COc1cc(C2C=C(c3ccc(Cl)c(Cl)c3)N=C3SC(C)=CN32)cc(OC)c1OC (centres undefined) | 83.4% | 92.3% | 55.2% | 94.7% | 90.3% | 67.3% | 74% | 36.7% | 46.2% | -11.9% (active) | -16.1% (active) | 73.1% | 93.2% | 67.8% | 107 | 85.6% | 79.8% | 100% | 81.3%
CCOC(=O)Cn1nnc(-c2ccc(OCc3ccccc3F)cc2)n1 | 100% | 98.2% | 58% | 105% | 84.6% | 76.5% | 40.9% | 92.4% | 90% | 35.4% | 90.8% | 101% | 92.6% | 86.4% | 93.5 | 87.9% | 100% | 81.2% | 57%
COc1ccc(C(=O)/C=C/c2cc(-c3ccc(OC)c(OC)c3)n[nH]2)cc1OC | 42.7% | -31.7% (active) | -95% (active) | -20.7% (active) | -70.9% (active) | -24.4% (active) | -40.7% (active) | 3.32% (active) | 1.44% (active) | 4.7% (active) | -45.9% (active) | -22.8% (active) | -8.32% (active) | -38.9% (active) | 41.2 | -32.7% (active) | -42% (active) | 46.6% | 4.63% (active)
CCCCC(CC#N)(CCC)CCC | 102% | 106% | 90.6% | 92.7% | 102% | 90.3% | 103% | 94.7% | 97.5% | 93.6% | 100% | 104% | 104% | 93.2% | 94.8 | 102% | 106% | 113% | 97.7%
Cc1ccc(-c2cc(C(=O)Nc3ccc(S(=O)(=O)N4CCCCC4)cc3)[nH]n2)c(O)c1 | 80% | 53.3% | 56.2% | 61.6% | 66.5% | 67.3% | 63.3% | 45.5% | 38.7% | 14.9% | 43.3% | 58.7% | 73.8% | 38.5% | 94.1 | 68.8% | 55.3% | 79.4% | 59.9%
COc1ccc(-c2cc(/C=C/C(=O)c3ccc(N)cc3)[nH]n2)cc1OC | 80.8% | 35.1% | 27.3% | 39.3% | 50.5% | 31% | 52.8% | 7.41% (active) | 7.23% (active) | 10.3% | -12.6% (active) | 15.2% | 45% | 24.4% | 39 | 29.1% | 5.89% (active) | 1.16% (active) | 78.6%
O=C(COc1ccc(-c2nc3ccccc3[nH]2)cc1)N=Nc1c(O)[nH]c2ccccc12 | 113% | 91.7% | 93.4% | 128% | 98.7% | 99.2% | 86.4% | 4.95% (active) | 91.8% | 1.13% (active) | 71.5% | 78.4% | 116% | 15.5% | 105 | 99.5% | 62.5% | 103% | 108%
CCNC1(NC#N)CCCCC1 | 157% | 100% | 90.9% | 141% | 111% | 96.3% | 98.3% | 102% | 108% | 103% | 101% | 84.4% | 116% | 113% | 104 | 115% | 109% | 103% | 101%
COC(=O)C1(C(=O)OC)C2C(=O)C3C(C21)C3(C(=O)OC(C)(C)C)C(=O)OC(C)(C)C (centres undefined) | 127% | 107% | 85.4% | 128% | 102% | 90% | 108% | 102% | 105% | 113% | 93.8% | 104% | 102% | 101% | 121 | 109% | 114% | 97.9% | 104%
